The target in this experiment is Hexokinase HKDC1 (Homo sapiens) (UniProt Q2TB90). The experiment can be described thus: compounds lowering human HKDC1 activity – biochemical, single concentration, confirmation (AID 504710). To be noted: recombinant HKDC1, G6PDH/diaphorase/resazurin fluorescence; at 20 µM; hits give high values.

Values without a mark were called inactive. Activity calls are given as the source filed them.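 How the source made its calls: active means inhibition reaching about 16% in any single replicate (limit read from the data); inactive means the rest.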

Hexokinase HKDC1 (Homo sapiens), sequence (Q2TB90 whole entry, looked up): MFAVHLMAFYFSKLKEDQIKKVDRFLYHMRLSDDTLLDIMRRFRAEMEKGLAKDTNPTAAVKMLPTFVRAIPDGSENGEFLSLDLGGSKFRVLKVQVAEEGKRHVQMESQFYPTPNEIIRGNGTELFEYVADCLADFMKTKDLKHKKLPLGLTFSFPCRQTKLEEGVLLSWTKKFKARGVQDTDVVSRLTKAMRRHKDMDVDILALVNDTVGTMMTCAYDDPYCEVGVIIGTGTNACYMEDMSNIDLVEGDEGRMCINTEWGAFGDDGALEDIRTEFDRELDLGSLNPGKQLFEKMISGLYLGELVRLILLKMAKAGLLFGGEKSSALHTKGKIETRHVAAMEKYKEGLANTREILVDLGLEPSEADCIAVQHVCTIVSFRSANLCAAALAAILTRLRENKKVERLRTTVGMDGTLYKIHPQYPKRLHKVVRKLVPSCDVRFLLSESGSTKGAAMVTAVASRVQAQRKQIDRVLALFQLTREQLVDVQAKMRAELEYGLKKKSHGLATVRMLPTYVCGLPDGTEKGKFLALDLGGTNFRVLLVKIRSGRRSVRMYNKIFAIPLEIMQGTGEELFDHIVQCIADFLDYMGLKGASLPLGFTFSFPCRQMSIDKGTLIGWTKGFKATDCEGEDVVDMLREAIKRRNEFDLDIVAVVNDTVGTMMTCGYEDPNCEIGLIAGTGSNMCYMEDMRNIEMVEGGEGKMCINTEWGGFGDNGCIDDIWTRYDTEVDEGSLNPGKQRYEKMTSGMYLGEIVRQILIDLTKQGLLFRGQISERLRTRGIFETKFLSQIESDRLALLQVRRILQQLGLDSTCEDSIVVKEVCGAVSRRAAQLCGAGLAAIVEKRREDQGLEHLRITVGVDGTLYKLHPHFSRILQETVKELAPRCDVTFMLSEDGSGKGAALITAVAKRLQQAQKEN

In general, inhibition refers to the drop in the measured response relative to a control, in per cent. Turning to `O=C(COC(=O)c1n[nH]c2ccccc12)c1cccc(Br)c1`, the inhibition was -30.5%.
In the case of `CC[n+]1c(/C=C2\Sc3ccccc3N2C)ccc2cccc(C)c21` it was -37.8%; in that of `Cc1cc(C)c(S(=O)(=O)/N=C2\C=C(Nc3ccc(C(=O)O)cc3)C(=O)c3ccccc32)c(C)c1`, 39.5% (active); in that of `COc1cc(/C=C(\C#N)c2nc3ccc(C)cc3[nH]2)cc([N+](=O)[O-])c1O`, 42.2% (active).
In the case of `CC(=NNC(=S)SCc1ccccc1)c1ccccn1` it was -28.3%; in that of `CC(=NNC(=S)N1CC2CCC(CC2)C1)c1cccc(C)n1`, -51.9%; in that of `O=S(=O)(Nc1ccc(O)c2ccccc12)c1cccs1`, 30.6% (active).
In the case of `O=S(=O)(NC1c2cccc3cccc(c23)C1N1CCNCC1)c1ccccc1` (stereo not given) it was -94.7%; in that of `Cc1ccc(N=C2C(=S)N(c3ccc(C)cc3)C(=N)N2/N=C/c2ccc(Cl)cc2)cc1`, -45.3%; in that of `Cc1ccc2oc(=O)c3cnn(CC(=O)N4CCc5ccccc5C4)c3c2c1`, -50.8%.
For `C[N+](C)(CCCCCC[N+](C)(C)CCCN1C(=O)c2cccc3cccc(c23)C1=O)CCCN1C(=O)c2cccc3cccc(c23)C1=O`, the inhibition was -82%.
As for `Cc1nc2c(c(=O)c3ccccc3n2C)c(=O)n1-c1ccccc1`, the inhibition was 56% (active).
In the case of `CC(=NNC(=S)Nc1cccc(C)c1)c1ccccn1` it was -60.1%; in that of `O=C1C(Nc2ccccc2)=C/C(=N/S(=O)(=O)c2cccs2)c2ccccc21`, 65% (active).
As for `COC1=C(Br)C(=O)c2ncccc2C1=O`, the inhibition was 64.7% (active).

For the origin of these results see PubChem BioAssay AID504710 (Sanford-Burnham Center for Chemical Genomics, 2011).
